Data: PubChem BioAssay AID1259343 (VanderVen Lab, College of Veterinary Medicine, Cornell …, 2017)
In all, about 6,200 compounds went through this assay and about 2,900 (47%) were called active. So high a share suggests a set chosen from earlier hits. The list shows a part of the results. Values without a mark were called inactive. Cut-off read from the data, not from the text of the source: active = inhibition above about 50%; inactive = the rest.

Assay: Mycobacterium tuberculosis growth inhibition, primary screen (AID 1259343)
Conditions: inhibition: at 10 µM, active compounds read high; outcome: 10 uM

SMILES | inhibition
O=C(CCl)N1N=C(c2cccs2)CC1c1ccco1 (centres undefined) | 101% (active)
O=C(Nc1ncc(-c2ccccc2)s1)C1CSCCS1 (centres undefined) | 95.8% (active)
Cc1nn(-c2ccccc2)c2[nH]cc(C(=O)NCc3ccccc3)c(=O)c12 | 51.6% (active)
O=C(c1c(F)c(F)cc(F)c1F)N1CCC(Cc2ccc(C(F)(F)F)cc2)CC1 | 71.6% (active)
COC(=O)C(C)OC(=O)c1c[nH]c2cc(Br)c(Br)cc12 (centres undefined) | 24.9%
Brc1cccc(OCCN2CCc3ccccc3C2)c1 | 38.6%
O=C(C[P+](c1ccccc1)(c1ccccc1)c1ccccc1)C12CC3CC(CC(C3)C1)C2 | 95.7% (active)
Cc1ccc(N=Cc2c(Nc3ccccc3)nc3c(C)cccn3c2=O)cc1 | -12%
Cc1csc(C(C#N)C(=O)CSc2nnc(NC3CC3)s2)n1 (centres undefined) | 28.8%
CC1(Cc2ccccc2Cl)C(=O)Nc2c(Cl)ccc(Cl)c21 (centres undefined) | 20.4%
O=C(OCc1cc(-c2ccc(F)cc2F)on1)C1CC1 | 38.6%
COc1ccc2c(c1)c(CC(=O)O)c(C)n2C(=O)c1ccc(Cl)cc1 | 43.2%
O=c1ccc(-c2ccc3c(c2)OCO3)nn1Cc1cccc2ccccc12 | -9.21%
CCOC(=O)COc1ccc(C)cc1C(=O)c1cnc2c(c1)COc1ccccc1-2 | 61.1% (active)
CC(C)C(=O)Nc1sc2c(c1-c1nc3ccccc3s1)CCN(C(C)C)C2 | 95.2% (active)
C=CCN=c1scc(-c2ccc(OC(F)F)cc2)n1N=Cc1ccc2c(c1)OCO2 | -11.8%
O=c1[nH]c2ccccc2c(O)c1Sc1ccccc1 | 82.5% (active)
Cc1cccc(C2Oc3ccccc3C3CC(c4ccc5c(c4)OCCO5)=NN32)c1 (centres undefined) | -14.9%
OCC1(Cc2ccccc2F)CCCN(Cc2nc(-c3ccccc3)cs2)C1 (centres undefined) | 13.4%
O=C1N=C2OC(C(=O)Nc3cccc(Cc4ccccc4)c3)=CN2CCN1 | 91.3% (active)
CC1(C(=O)NCc2cccc3ccccc23)CCN1CCCc1ccccc1 (centres undefined) | 32.3%
CN=c1scc(-c2c(-c3ccccc3)n(C)c3ccccc23)n1C | 25.1%

SMILES | inhibition
Cc1sc(NC(=O)CC(C)(C)CC(=O)Nc2sc(C)c(C)c2C(=O)O)c(C(=O)O)c1C | 29.4%
CC(C)(C)OC(=O)NNC(=O)C=Cc1ccco1 | -8.19%
CC(Nc1ccc(C#N)cn1)c1ccccc1Br (centres undefined) | 53% (active)
Fc1ccc(NN=Cc2ccc3c(c2)OCO3)c(F)c1 | 81.8% (active)
CCCc1cc(=O)[nH]c(-n2nc(C)cc2NC(=O)C2CC2)n1 | 101% (active)
Clc1ccc(Sc2ncccn2)cc1 | 2.73%
Cc1ccc(Oc2ccc3ncccc3c2N)c(Br)c1 | 14.7%
O=C1CC(c2ccc(O)cc2)Oc2ccccc21 (centres undefined) | 72.9% (active)
N=C1C2=C3Sc4ccccc4N3CCCC2=NN1c1ccc(Cl)cc1 | 13.7%
CCCc1cc(=O)[nH]c(-n2nc(C)cc2NC(=O)c2ccc(OC)cc2)n1 | -40.9%
CSc1cccc(NC(=O)Cc2csc(N3CCCC3=O)n2)c1 | 70.3% (active)
CCCCN(C(=O)c1nc2nccc(C)n2n1)c1ccccc1 | -8.51%
Cc1nc(-c2cccc(F)c2)nc(N2CCNCC2)c1Cc1ccccc1 | 66.1% (active)
Oc1ccc(CCNc2nccc(C3CCCC3)n2)cc1 | 51.5% (active)
c1ccc2c(c1)oc1c(NC3CCCCC3)ncnc12 | -31.2%
O=C1c2sc3nnc(-c4ccccc4)c(=O)n3c2C(=O)N1c1cccc(Cl)c1Cl | 90.4% (active)
CC(C)c1nc(SCC(=O)N(C)CCOc2ccc(Cl)cc2)n[nH]1 | 34.8%
CCOC(=O)N1CCN(C(=O)CCc2ccc(-c3ccc(OC)cc3)n2-c2ccc(SC)cc2)CC1 | 13.6%
COc1ccc([C@@H](C)C(=O)c2ccc(O)cc2O)cc1 | 64.6% (active)
c1ccc(-c2nnc(SCc3nnc(-c4ccco4)o3)o2)cc1 | 69.9% (active)
CC1Cc2ccccc2N1C(=O)C1CCN(c2ccc(C#N)cn2)CC1 (centres undefined) | -4.71%
Cc1cn2nc(Sc3ccc4c(c3)OCCCO4)sc2n1 | 33.4%

SMILES | inhibition
O=C(NCCNc1cccc(C(F)(F)F)n1)c1ccc(O)cc1 | 73.2% (active)
CC(C)C(=O)N1CCC1(C)C(=O)Nc1ccc(-n2cccc2)cc1 (centres undefined) | 92.6% (active)
FC(F)(F)c1cc(Nc2ncnc3sccc23)ccc1Br | 23.6%
CC(C)CCOc1ncnc2c1sc1nc3c(cc12)COC(C)(C)C3 | 63.6% (active)
CCOC(=O)Cc1cc(=O)n2[nH]c(-c3ccccc3)c(-c3ccccc3)c2n1 | 40.6%
COc1cc(C(=O)N2CCOC(COc3ccc(C)cc3)C2)cc(Cl)n1 (centres undefined) | 29.3%
Cc1csc2nc(O)c(C(=O)NCCc3ccccc3)c(=O)n12 | 82.8% (active)
O=C1C=CC(=O)N1c1cc(Cl)c(Cl)cc1Cl | 11.4%
Cc1ccc(-n2cc(CNCCc3ncc(C)[nH]3)c(-c3ccc(F)cc3)n2)cc1 | 93% (active)
c1ccc(COC2CCCN(Cc3nc(CC4CC4)no3)C2)cc1 (centres undefined) | 58.5% (active)
COc1ccccc1C1(O)CCN(CCCn2c3ccccc3c3ccccc32)CC1 | 51.9% (active)
O=C(CCl)Nc1ncc(Cc2ccccc2)s1 | -18.1%
Cc1cc(Cl)ccc1OC(C)c1nnc(SCCC2CCCCC2)o1 (centres undefined) | 10.5%
c1nc(NC23CC4CC(CC(C4)C2)C3)c2ccsc2n1 | -13.2%
CCc1nc(Nc2cccc(C(F)(F)F)c2)c2ccc(Cl)cc2n1 | 88.9% (active)
CCOC(=O)c1nn(-c2ccccc2)c(=O)cc1NC(=O)c1ccc(C(C)(C)C)cc1 | -13.4%
Oc1cc(CCC2CCCCN2)cc(-c2ccncc2)c1 (centres undefined) | 45.4%
O=c1[nH]c(=S)[nH]c(O)c1N=Nc1ccc(F)cc1 | 104% (active)
C#CCN(C)C(=O)c1ccc(-c2cccc(C(F)(F)F)c2)s1 | 23.8%
Fc1cccc(Oc2ccc3c(C4CC4)noc3n2)c1 | 69.2% (active)
